Test results: PubChem BioAssay (NCATS)
A number with no mark means an inactive call. Results filed as inconclusive are left out. Entries that show only a call come without a potency. The source made the active and inactive calls. Unless noted, the call rests on the fitted dose curve; in most records, active means well fitted curve in the direction sought with a large enough effect; inconclusive means small, poorly fitted or top-dose-only effect, or another doubt; inactive means no such curve, though single readings can be large; an effect the other way counts as inactive or inconclusive.

Experiments:
[1] = qHTS for Inhibitors of Plasmodium falciparum (DD2) proliferation (AID 504314);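 further: parasite DNA measured by SYBR Green fluorescence after red cell lysis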
Outline: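 Erythrocytes infected with P. falciparum Dd2 (0.3% parasitemia, 2.5% hematocrit) exposed to compound 72 h at 37C, 5% CO2. Parasite DNA quantified by SYBR Green fluorescence after saponin/Triton lysis overnight; normalized to 0.29 uM artemisinin and DMSO.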

[2] = qHTS for Inhibitors of Plasmodium falciparum (GB4) proliferation (AID 504315); further: nearly all actives have a fitted effect of over 50% in size
Outline: (§1)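 Erythrocytes infected with P. falciparum line (0.3% parasitemia, 2.5% hematocrit final) incubated with compounds 72 h at 37 °C, 5% CO2; SYBR Green lysis buffer added, fluorescence read next day. Normalized to 0.29 uM artemisinin and DMSO.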

[3] = qHTS for Inhibitors of Plasmodium falciparum (7G8) proliferation (AID 504316); further: series mostly up to about 6.7 µM; nearly all actives have a fitted effect of over 65% in size
Outline: as §1

[4] = qHTS for Inhibitors of Plasmodium falciparum (HB3) proliferation (AID 504318); further: nearly all actives have a fitted effect of over 60% in size
Outline: as §1

[5] = qHTS for Inhibitors of Plasmodium falciparum (CP250) proliferation (AID 504320)
Outline: as §1

[6] = biological target: Atrial natriuretic peptide receptor 1 (Homo sapiens) (UniProt P16066); test: Natriuretic polypeptide receptor (hNpr1) antagonism - Pilot CMLD screen (AID 1347052; calls by dose curve;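 further: cGMP level read as GloSensor luciferase luminescence after agonist stimulation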; further: potency means the concentration at half of the fitted maximal effect;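 on activity change, negative = inhibition: HEK293 cells with hNpr1 stimulated by hNppA peptide at 0.1 nM; series mostly up to about 9.2 µM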)
Atrial natriuretic peptide receptor 1 (Homo sapiens), sequence (P16066 whole entry, looked up): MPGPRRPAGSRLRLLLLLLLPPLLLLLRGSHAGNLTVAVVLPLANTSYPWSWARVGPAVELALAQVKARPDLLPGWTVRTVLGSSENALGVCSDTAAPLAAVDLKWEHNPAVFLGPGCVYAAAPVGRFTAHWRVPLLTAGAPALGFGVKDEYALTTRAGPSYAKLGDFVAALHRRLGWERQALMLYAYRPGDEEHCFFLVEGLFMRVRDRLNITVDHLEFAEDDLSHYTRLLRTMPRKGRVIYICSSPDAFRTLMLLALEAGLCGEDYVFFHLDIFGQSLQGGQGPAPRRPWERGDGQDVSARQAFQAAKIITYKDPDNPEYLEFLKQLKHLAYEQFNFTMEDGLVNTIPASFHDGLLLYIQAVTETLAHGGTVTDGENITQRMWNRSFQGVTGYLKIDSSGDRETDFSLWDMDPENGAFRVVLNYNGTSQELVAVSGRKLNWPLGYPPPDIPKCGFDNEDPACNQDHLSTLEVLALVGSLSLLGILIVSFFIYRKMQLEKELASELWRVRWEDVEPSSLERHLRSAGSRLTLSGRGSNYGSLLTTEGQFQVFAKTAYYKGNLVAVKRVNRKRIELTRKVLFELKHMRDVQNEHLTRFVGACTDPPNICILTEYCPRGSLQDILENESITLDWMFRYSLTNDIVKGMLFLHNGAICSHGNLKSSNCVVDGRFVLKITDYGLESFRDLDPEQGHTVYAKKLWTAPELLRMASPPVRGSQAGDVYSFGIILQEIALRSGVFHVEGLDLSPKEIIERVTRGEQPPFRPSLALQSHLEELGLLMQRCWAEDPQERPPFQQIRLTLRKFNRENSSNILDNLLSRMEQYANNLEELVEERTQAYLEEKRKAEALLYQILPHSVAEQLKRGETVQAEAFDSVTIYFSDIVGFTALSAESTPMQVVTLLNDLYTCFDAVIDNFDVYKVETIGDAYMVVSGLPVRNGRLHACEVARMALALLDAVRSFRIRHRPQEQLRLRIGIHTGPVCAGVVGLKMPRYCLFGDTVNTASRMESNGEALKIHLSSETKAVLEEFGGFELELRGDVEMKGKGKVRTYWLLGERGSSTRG

[7] = biological target: Cytochrome P450 2C9 (Homo sapiens) (UniProt P11712); test: qHTS Assay for Inhibitors and Substrates of Cytochrome P450 2C9 (AID 883); further: nearly all actives have a fitted effect of over 60% in size
Cytochrome P450 2C9 (Homo sapiens), sequence (P11712 whole entry, looked up): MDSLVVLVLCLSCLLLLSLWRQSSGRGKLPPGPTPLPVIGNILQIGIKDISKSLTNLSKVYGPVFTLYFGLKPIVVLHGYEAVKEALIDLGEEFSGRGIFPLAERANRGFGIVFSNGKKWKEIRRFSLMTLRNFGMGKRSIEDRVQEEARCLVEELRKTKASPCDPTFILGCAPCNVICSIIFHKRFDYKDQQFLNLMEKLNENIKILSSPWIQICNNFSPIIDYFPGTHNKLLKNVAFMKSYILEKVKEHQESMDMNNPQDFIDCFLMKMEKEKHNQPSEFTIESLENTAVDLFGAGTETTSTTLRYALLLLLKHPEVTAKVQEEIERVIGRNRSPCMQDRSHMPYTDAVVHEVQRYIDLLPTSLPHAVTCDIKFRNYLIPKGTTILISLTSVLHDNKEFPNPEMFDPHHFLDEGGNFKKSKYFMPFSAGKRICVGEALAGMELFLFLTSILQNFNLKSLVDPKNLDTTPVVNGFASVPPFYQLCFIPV
Outline: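 Luminescent read-out of deoxyluciferin hydroxylation, normalized to 57uM sulphaphenazole (AC100). Reaction: 10nM enzyme, 100uM Luciferin-H (equal to KM), 25mM KPO4, 10 min compound preincubation, then 60 min with NADPH regeneration, both at 37C.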

[8] = biological target: Cytochrome P450 3A4 (Homo sapiens) (UniProt P08684); test: qHTS Assay for Inhibitors and Substrates of Cytochrome P450 3A4 (AID 884); further: series mostly up to about 57 µM; nearly all actives have a fitted effect of over 50% in size
Cytochrome P450 3A4 (Homo sapiens), sequence (P08684 whole entry, looked up): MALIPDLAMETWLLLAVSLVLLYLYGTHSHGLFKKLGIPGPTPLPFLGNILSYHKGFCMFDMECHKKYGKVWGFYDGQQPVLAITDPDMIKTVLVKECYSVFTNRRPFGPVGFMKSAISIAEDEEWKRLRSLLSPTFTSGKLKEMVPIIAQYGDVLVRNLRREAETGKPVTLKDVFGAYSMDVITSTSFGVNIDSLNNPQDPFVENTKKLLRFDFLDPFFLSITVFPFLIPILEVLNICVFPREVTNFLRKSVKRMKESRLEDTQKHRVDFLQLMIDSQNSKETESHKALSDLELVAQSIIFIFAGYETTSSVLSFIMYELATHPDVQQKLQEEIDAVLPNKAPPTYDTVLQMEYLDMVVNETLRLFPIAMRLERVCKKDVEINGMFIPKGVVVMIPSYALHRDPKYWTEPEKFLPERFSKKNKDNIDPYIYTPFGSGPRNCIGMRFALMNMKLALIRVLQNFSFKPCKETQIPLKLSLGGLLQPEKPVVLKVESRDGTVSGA
Outline: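 20 nM human CYP3A4 with 25 uM Luciferin-PPXE (at KM) in 200 mM KPO4, preincubated 10 min with compound; NADPH regeneration started a 60 min RT reaction. Luciferin detected by luminescence, normalized to 57 uM ketoconazole as full inhibition.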

[9] = biological target: Cytochrome P450 2D6 (Homo sapiens) (UniProt P10635); test: qHTS Assay for Inhibitors and Substrates of Cytochrome P450 2D6 (AID 891);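 further: luciferin methyl ether substrate demethylated by CYP2D6 with NADPH regeneration; nearly all actives have a fitted effect of over 60% in size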
Cytochrome P450 2D6 (Homo sapiens), sequence (P10635 whole entry, looked up): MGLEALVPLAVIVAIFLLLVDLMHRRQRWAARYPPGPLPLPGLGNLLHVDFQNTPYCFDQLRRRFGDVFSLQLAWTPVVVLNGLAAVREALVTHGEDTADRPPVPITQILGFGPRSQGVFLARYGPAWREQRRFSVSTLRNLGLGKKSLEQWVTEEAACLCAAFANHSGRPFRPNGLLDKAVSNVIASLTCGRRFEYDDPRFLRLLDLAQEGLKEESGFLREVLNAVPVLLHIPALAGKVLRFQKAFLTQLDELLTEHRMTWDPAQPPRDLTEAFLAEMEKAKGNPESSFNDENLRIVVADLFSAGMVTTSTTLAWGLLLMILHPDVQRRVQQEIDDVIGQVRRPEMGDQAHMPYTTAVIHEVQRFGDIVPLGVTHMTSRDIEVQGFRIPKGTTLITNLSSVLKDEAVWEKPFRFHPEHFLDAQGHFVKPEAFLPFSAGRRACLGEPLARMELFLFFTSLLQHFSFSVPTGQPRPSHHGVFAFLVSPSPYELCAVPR
Outline: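 Human CYP2D6 (5 nM) with 30 uM Luciferin-ME EGE (at Km) in 100 mM KPO4, compound preincubated 10 min, then NADPH regeneration system for 60 min at room temperature. Luciferin read by luminescence; normalized to 1.43 uM quinidine.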

[10] = biological target: Cytochrome P450 2C19 (Homo sapiens) (UniProt P33261); test: qHTS Assay for Inhibitors and Substrates of Cytochrome P450 2C19 (AID 899); further: nearly all actives have a fitted effect of over 60% in size; further: potency means the concentration at half of the fitted maximal effect
Cytochrome P450 2C19 (Homo sapiens), sequence (P33261 whole entry, looked up): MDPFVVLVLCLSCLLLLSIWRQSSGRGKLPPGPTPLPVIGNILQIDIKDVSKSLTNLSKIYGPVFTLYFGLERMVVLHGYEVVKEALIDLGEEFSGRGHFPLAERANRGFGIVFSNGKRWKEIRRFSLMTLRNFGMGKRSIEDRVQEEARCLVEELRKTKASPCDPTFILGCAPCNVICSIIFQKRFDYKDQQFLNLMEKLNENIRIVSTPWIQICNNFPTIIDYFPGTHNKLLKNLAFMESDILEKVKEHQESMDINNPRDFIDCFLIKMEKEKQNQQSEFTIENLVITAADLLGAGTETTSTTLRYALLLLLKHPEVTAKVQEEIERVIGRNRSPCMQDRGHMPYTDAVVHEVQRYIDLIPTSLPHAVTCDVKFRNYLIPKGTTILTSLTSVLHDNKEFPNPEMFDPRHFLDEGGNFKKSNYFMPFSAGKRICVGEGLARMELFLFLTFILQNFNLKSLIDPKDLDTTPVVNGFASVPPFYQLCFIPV
Outline: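 Luminescence readout of luciferin formed from 10uM Luciferin-H EGE (KM level) by 5 nM CYP2C19 in 50mM KPO4. 60 min NADPH-driven reaction at 37C after 10 min compound preincubation; data scaled to 57uM ketoconazole inhibition.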

[11] = biological target: Cytochrome P450 3A4 (Homo sapiens) (UniProt P08684); test: qHTS Assay for Activators of Cytochrome P450 3A4 (AID 885); further: nearly all actives have a fitted effect of over 65% in size
Outline: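 Human CYP3A4 (20 nM) with Luciferin-PPXE at 25 uM (its KM) in 200 mM KPO4; 10 min compound preincubation, then NADPH regeneration and 60 min reaction at RT. Luciferin read by luminescence; normalized to 57 uM ketoconazole full inhibition.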

Row | Compound | Potency [1] | Potency [2] | Potency [3] | Potency [4] | Potency [5] | Potency [6] | activity change, negative = inhibition [7] | activity change, negative = inhibition [8] | activity change, negative = inhibition [9] | activity, negative = inhibition [10] | activity change, positive = activation [11] | Potency [10]
1 | O=C1CCC=C1C(O)c1ccc2c(c1)OCO2 (stereo unspecified) | inactive | inactive | inactive | inactive | inactive | inactive | – | – | – | – | – | –
2 | C#CCCCON=C1C[C@@H](O)[C@H](O)[C@H]2[C@@H]3C(=O)N(c4ccc(F)cc4F)C(=O)[C@@H]3CC[C@H]12 | inactive | inactive | inactive | inactive | inactive | inactive | – | – | – | – | – | –
3 | C[C@H]1CC[C@H]2C(=O)NC[C@H](O)CN2[C@H]1c1ccc(Br)cc1 | inactive | inactive | inactive | inactive | inactive | inactive | – | – | – | – | – | –
4 | COC[C@H]1O[C@H](c2ccccc2)C=C[C@H]1OCC=C(C)C | inactive | inactive | inactive | inactive | inactive | inactive | – | – | – | – | – | –
5 | CC1=CC[C@@H](C)O[C@@]2(C1)C(=O)Nc1cccc(Br)c12 | inactive | inactive | inactive | inactive | inactive | inactive | – | – | – | – | – | –
6 | C#CC[C@@]1(C(=O)OC)C=C[C@@H](C)[C@H](c2ccccc2Br)N1C(=O)C(F)(F)F | inactive | inactive | inactive | inactive | inactive | inactive | – | – | – | – | – | –
7 | O=C(C=Cc1cccc([N+](=O)[O-])c1)c1ccccc1 | inactive | inactive | inactive | inactive | inactive | 2.99 µM (active) | – | – | – | – | – | –
8 | CCN1C(=O)NC(c2cccc(F)c2)C(C(=O)OC)=C1C (stereo unspecified) | inactive | inactive | inactive | inactive | inactive | inactive | – | – | – | – | – | –
9 | COCn1c2ccccc2c2nnc(C(=O)O)nc21 | inactive | inactive | inactive | inactive | inactive | inactive | -6.97% [at 11.4 µM] | -11.5% [at 11.4 µM] | 12.8% [at 11.4 µM] | 65.8% [at 11.4 µM] | – | –
10 | COCC=CC1=CC2=CC(=O)C(C)(OC(=O)c3cnc4ccccc4n3)C(=O)C2=CN1CC1CC1 (stereo unspecified) | inactive | inactive | inactive | inactive | inactive | inactive | – | – | – | – | – | –
11 | COc1ccc2c(c1)C(=O)[C@@H](OC(=O)Nc1cc(OC)c(OC)c(OC)c1)[C@H](c1ccc(OC)c(Br)c1)O2 | inactive | inactive | inactive | inactive | inactive | inactive | – | – | – | – | – | –
12 | C=CCOC(=O)[C@H](O)[C@@H](O)C(=O)OCC=C | inactive | inactive | inactive | inactive | inactive | inactive | – | – | – | – | – | –
13 | COC(=O)c1nnc(SC)nc1C(=O)OC | inactive | inactive | inactive | inactive | inactive | inactive | – | – | – | – | – | –
14 | C=C(CC(=O)OC)C[C@]1(CC(=O)OC)CC2(CC=C(C)C)C(=O)C(C(=O)c3ccccc3)=C(OC(=O)c3ccc(Br)cc3)C(CC=C(C)C)(C1)C2=O (stereo partly specified) | inactive | inactive | inactive | inactive | inactive | inactive | 7.13% [at 11.4 µM] | – | -5% [at 11.4 µM] | 79.8% [at 11.4 µM] | -37.5% [at 11.4 µM] | –
15 | Cn1c(-c2ccccc2)c(O)c(=O)c2ccccc21 | inactive | inactive | inactive | inactive | inactive | inactive | -1.19% [at 11.4 µM] | -14.6% [at 11.4 µM] | 4.63% [at 11.4 µM] | 50% [at 11.4 µM] | – | –
16 | COC(=O)CC=C1c2ccc(F)cc2[C@@H](OC)[C@@H]1C | inactive | inactive | inactive | inactive | inactive | inactive | – | – | – | – | – | –
17 | CC(=O)c1ccc(OCc2ccccc2)c(C)c1O | inactive | inactive | inactive | inactive | inactive | inactive | – | -20.5% [at 11.4 µM] | -4.53% [at 11.4 µM] | – | – | 0.0501 µM (active)
18 | COC(=O)c1ccccc1C[C@]1(C(=O)OC)C=C[C@H](C)[C@@H](c2ccccc2)N1C(=O)C(F)(F)F | inactive | inactive | inactive | inactive | inactive | inactive | – | – | – | – | – | –
19 | COC(=O)N[C@@H](c1ccco1)C(C(C)=O)C(=O)OC (stereo partly specified) | inactive | inactive | inactive | inactive | inactive | inactive | – | – | – | – | – | –
20 | COc1ccc(C(=O)Oc2cc(OC)cc(OC)c2C(C)=O)cc1 | inactive | inactive | inactive | inactive | inactive | inactive | – | -16.9% [at 11.4 µM] | 5.18% [at 11.4 µM] | 27.9% [at 11.4 µM] | – | –
21 | CCN1C(=O)NC(c2cccc(F)c2)C(C(C)=O)=C1C (stereo unspecified) | inactive | inactive | inactive | inactive | inactive | inactive | – | – | – | – | – | –
22 | CC=COC(=O)N[C@@H](c1ccccc1)[C@]1(C(=O)OCC)CCCC1=O | inactive | inactive | inactive | inactive | inactive | inactive | – | – | – | – | – | –
23 | COC(=O)CC=C[C@@H](C)[C@H](NC(=O)OC)c1ccccc1Br | inactive | inactive | inactive | inactive | inactive | inactive | – | – | – | – | – | –
